Compound activity: PubChem BioAssay, Sanford-Burnham Center for Chemical Genomics
Most compounds without a hit are left out; they make up all but 4% or so of the library.
TROY signal inh: TROY signaling inhibition; Q293 LMP1-TROYcd NF-kB luciferase reporter, 4 h; inhibition, % at 10 µM; actives 0.98% (n = 360,000); AID 1347056;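 active means compounds whose plate-normalised and pattern-corrected inhibition of the luciferase reporter signal at the single screening dose is 50% or more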
CF NFkB inh: cystic fibrosis NF-kB activation inhibition; KKLEB NF-kB-GFP reporter, PAF-induced, GFP fluorescence overnight; actives 0.86% (n = 360,000); inhibition, % at 5 µM;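 active means at least 50% inhibition at 5 µM, scaled per plate between neutral and stimulator controls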;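 further: PAF is a Pseudomonas aeruginosa culture filtrate used as stimulus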
TWEAK-Fn14 inh: inhibitors of TWEAK-Fn14 interaction signaling; inhibition, % at 10 µM; TWEAK-stimulated Fn14 reporter cells, luciferase luminescence, 8 h; actives 2% (n = 360,000); AID 1159606; in the data active means inhibition above about 50%
KKLEB cytotox: counter-screen for CF NF-kB inhibitors: cytotoxicity. AID 602141. actives 0.36% (n = 360,000). KKLEB CF airway cells viability, ATPlite luminescence, overnight; active compounds read low; cells stimulated with P. aeruginosa culture filtrate. activity change (cytotoxicity), % at 5 µM;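 active means corrected activity change at or below -50% at 5 µM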
Peg3 promoter: inhibitors of Peg3 promoter; HeLa PEG-Prom luciferase reporter, luminescence, overnight; inhibition, % at 20 µM; actives 1.7% (n = 360,000); AID 588405;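 active means inhibition of at least 50% at 20 µM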
HIF-2a block: inhibitors of HIF-2a; actives 0.72% (n = 360,000); inhibition, % at 18.8 µM; AID 624352; 786-0 RCC cells HIF-2a reporter, luciferase luminescence, overnight;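 active means inhibition of the luminescence signal of 40% or more relative to plate controls, in a single-dose primary screen at 18.75 µM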
Hits are given with their value; 0 = inactive; - = no result given; ! = not active in a repeat.

SMILES	TROY signal inh	CF NFkB inh	TWEAK-Fn14 inh	KKLEB cytotox	Peg3 promoter	HIF-2a block
CCOC(=O)C(=O)Cc1nc(OCc2ccccc2)cc(OCc2ccccc2)n1	0	0	0	0	0	0
CC(C)Cn1c(N)c(C(=O)NCC2CCCO2)c2nc3ccccc3nc21 (centres undefined)	51	0	0	0	0	0
COc1cc(NC(=O)CN2C(=O)c3ccccc3S2(=O)=O)cc(OC)c1	0	0	0	0	0	0
Cc1ccc(/C=N/Nc2nncc(-c3ccccc3)n2)o1	0	0	0	0	0	0
C=CCN1c2ccccc2[C@]23C[C@@H](C(=O)OC)N(C(=O)c4cccs4)C2=NC(C(=O)OC)=C(C(=O)OC)[C@H]13	0	0	0	0	75.0	0
CC(=O)Nc1ccc(CN2C(=O)C(Cc3ccccc3)ON=C2c2cccc(F)c2)cc1 (centres undefined)	83.2	0	0	0	0	0
CN[C@H](C)C(=O)NC[C@H]1O[C@@H](n2cnc3c(N)ncnc32)[C@H](O)[C@@H]1O	0	0	0	0	0	0
Cc1oc(-c2cccc3ccccc23)nc1CN1CCN(c2ncnc3ccccc23)CC1	0	0	69	0	0	0
O=C(Nc1cccc(F)c1)Nc1ccc2c(c1)OCO2	0	0	0	0	0	0
O=C1NC[C@H](CCCCN2CCN(Cc3ccccc3)C(=O)C2=O)N(CC2CCCCC2)C1=O	0	-	0	-	-	0
COCCn1c(SCC(=O)Nc2cccnc2Cl)nc2cc(Cl)ccc2c1=O	0	0	0	0	0	0
CCOC(=O)c1c(C)[nH]c(C(=O)CSc2ccccc2)c1C	0	0	67.2	0	0	0
O=C(Nc1cccc(S(=O)(=O)N2CCCC2)c1)c1ccc2c(=O)n3c(nc2c1)CCCCC3	0	0	56.5	0	0	0
COc1c(NC=O)c2c(c([N+](=O)[O-])c1OC)C(=O)OC2	0	0	0	0	0	0
O=C1C2Sc3[nH]c(=O)sc3C(c3ccccc3)C2C(=O)N1c1ccccc1 (centres undefined)	0	0	89.0	0	0	0
CC12CCC(=O)C=C1CCC1C2C(O)CC2(C)C1CCC21OCC1=O (centres undefined)	0	0	0	0	0	0
C[C@H]1Oc2ccccc2C(=O)C1C(=O)c1ccccc1 (some centres undefined)	0	0	0	0	0	0
COc1cc(Cl)c(C)cc1NC(=O)c1ccccc1NC(=O)CN1CCN(c2ccccn2)CC1	0	0	0	0	91	0
C[C@H](NS(=O)(=O)c1ccc(Cl)cc1)C(=O)OCC(=O)NC(=O)Nc1ccc2c(c1)OCCO2	0	0	63.9	0	0	0
COc1cc(C(C)=O)ccc1OCC(=O)Nc1ccc(C)c(S(=O)(=O)N2CCCCCC2)c1	63	0	84	0	55	0
CCOC(=O)N1CCN(C(=O)COC(=O)c2cc(Cl)c(O)c(Cl)c2)CC1	0	0	72	0	0	0
O=Nc1c(O)n(Cc2ccc(Cl)cc2)c2ccccc12	0	0	0	0	0	0
CN1CCN(/N=C/c2ccc(N(C)c3ccccc3)cc2)CC1	0	0	0	0	0	0
O=c1[nH]c(=S)[nH]c2nccnc12	0	0	0	0	0	0
O=C(O)c1ccc(-c2noc(-c3ccccc3F)n2)cc1	0	0	51.8	0	0	0
SMILES	TROY signal inh	CF NFkB inh	TWEAK-Fn14 inh	KKLEB cytotox	Peg3 promoter	HIF-2a block
CCCS(=O)(=O)NC(=O)C1(C)CCCN(C(=O)c2ccc(C#N)cc2)C1 (centres undefined)	0	0	0	0	0	0
CCc1nnc(NC(=O)CSc2nnc(-c3ccc(S(=O)(=O)N4CCCC4)cc3)n2CC)s1	0	0	0	0	0	0
COCCCNC(=O)C1CCC(=O)N1Cc1ccccc1Cl (centres undefined)	-	0	85.4	0	0	0
c1ccc(-c2cc3n(c2)CCc2ccccc2-3)cc1	0	56.9	83.2	0	0	0
CCN1CCN(c2ccc(S(=O)(=O)N3CCCCC3)cc2NC(=O)/C=C/c2ccc(OC(F)F)cc2)CC1	0	0	0	0	96	0
Cc1nc2ccc(Cl)cc2c(-c2ccccc2)c1C(=O)N(C)C	0	0	0	0	0	0
COc1ccc2nc(NC(=O)Nc3ccccc3)sc2c1	0	0	0	0	0	0
Cc1ccc(C(=O)/C=C/C(=O)c2ccc(C)cc2)cc1	0	78	0	-67	112	0
COc1ccc(NC(=O)c2cccc(Oc3ccc([N+](=O)[O-])cc3Cl)c2)cc1	0	0	59	0	0	0
COc1ccc(-c2csc(NC(=O)CSc3nc(C)cs3)n2)cc1	0	0	0	0	0	0
COC(=O)[C@@]12C[C@@H](CC(=O)N3CCSCC3)C(=O)N(CCc3ccc(OC)c(OC)c3)C1=CCC(C)(C)C2	-	-	-	-	-	0
COc1ccc(OCCCCn2c(CO)nc3ccccc32)cc1	0	0	69	0	0	0
COc1ccc(C(=O)Nc2nc3ccccc3c(=O)[nH]2)cc1	0	0	53	0	0	0
O=C(N/N=C/c1ccccc1)c1ccc2c(c1)OCO2	0	0	59	0	0	0
C/C(=N/NC(=O)c1ccc(C(C)(C)C)cc1)c1ccccn1	0	0	0	0	0	0
CCOC(=O)N1CCN(C(=O)c2ccc3nc(C)sc3c2)CC1	0	0	0	0	0	0
Cc1cc(S(=O)(=O)NCc2ccccc2)ccc1OCC(=O)N1CCCC1	0	0	0	0	0	0
Cc1ccc(S(=O)(=O)N2CCC[C@H]2C(=O)NC2CCCCC2)cc1	0	0	0	0	0	0
O=[N+]([O-])c1ccc(-c2c(O)c3ccccc3c3nc4ccccc4nc23)cc1	54	0	0	0	52	0
O=C(Nc1ccc(-n2cnnn2)cc1)c1cn2ccccc2n1	0	0	0	0	0	0
O=C1CCCCCCCN1Cc1ccccc1	0	0	0	0	0	0
CCCc1cc(=O)[nH]c(SCC(=O)Nc2ccc(Br)cc2Br)n1	67.5	0	0	0	0	0
COC(=O)C1=C(C)NC2=C(C(=O)c3ccccc32)C1c1cccc(OC)c1 (centres undefined)	0	0	0	0	0	0
COC(=O)[C@@H]1Cc2c([nH]c3ccccc23)C(C)(C)N1C(=O)CCl	0	74	0	-62	0	0
CC(=O)c1cccc(NC(=O)c2ccc3c(=O)n4c(nc3c2)CCCCC4)c1	0	0	0	0	0	0
CCn1c(=O)n(C)c2c(=O)n(C)c(=O)n(C)c21	0	0	0	0	0	0
COc1cc(Nc2nc(-c3ccccc3)c3cc(C)ccc3n2)cc(OC)c1OC	0	0	69	0	0	0
CCN(CC)CCNC(=O)c1ccc(NC(=O)c2cn(-c3ccccc3)nc2-c2cccs2)cc1	0	0	0	0	106.4	0
